# Bioassay records deposited in PubChem by several laboratories.
# Most compounds without a hit are left out; they make up all but 2.6% or so of the library.
# TPT1 inh – inhibitors of Candida albicans tRNA 2'-phosphotransferase TPT1 | recombinant caTPT1, FP RNA substrate dephosphorylation | inhibition, % at 5 µM | 300,000 compounds, 0.81% hits | AID 1962;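 active means inhibition above the mean of all tested compounds plus 3 SD, set per screening campaign, cut at about 24% in these data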;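 further: plate controls were DMSO alone for no effect and ferristatin control at 100 nM for full effect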
# CRFR2-BP antag – blocks CRF-induced signaling of the CRF-BP/CRF-R2 complex. HEK293 CRF-R2/CRF-BP, CRF-induced calcium fluorescence. inhibition, % at 11.8 µM. 350,000 compounds, 0.59% hits;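 active means inhibition of the ligand-induced calcium signal above about 50% at the single tested concentration, limit read from the data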
# CRFR2-BP ag – CRF-BP/CRF-R2 complex agonism. AID 588473. activation, % at 13.2 µM. 350,000 compounds, 0.46% hits. HEK293 CRF-R2/CRF-BP, calcium dye fluorescence (FLIPR); percent of saturating CRF peptide response;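 active means activation of at least 50%, plus an integration ratio under a set limit after plate pattern correction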;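 further: plate controls were neutral control wells without compound for no effect and CRF at EC100 for full effect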
# IDE cell inh – cellular human IDE inhibition. inhibition, % at 5.59 µM. 320,000 compounds, 0.41% hits. AID 434962. HEK cells, FAbetaB cleavage, fluorescence polarization;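 active means percent inhibition above the average of all tested compounds plus 3 SD, set per screening campaign, cut at about 16% in these data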;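 further: IDE supplied by intact live HEK cells; FP after avidin binding of uncleaved biotin substrate so inhibition keeps polarization high; 0% = DMSO wells and 100% = 60 µM reference IDE inhibitor Ii1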
# Target sequence (P14735 whole entry, looked up): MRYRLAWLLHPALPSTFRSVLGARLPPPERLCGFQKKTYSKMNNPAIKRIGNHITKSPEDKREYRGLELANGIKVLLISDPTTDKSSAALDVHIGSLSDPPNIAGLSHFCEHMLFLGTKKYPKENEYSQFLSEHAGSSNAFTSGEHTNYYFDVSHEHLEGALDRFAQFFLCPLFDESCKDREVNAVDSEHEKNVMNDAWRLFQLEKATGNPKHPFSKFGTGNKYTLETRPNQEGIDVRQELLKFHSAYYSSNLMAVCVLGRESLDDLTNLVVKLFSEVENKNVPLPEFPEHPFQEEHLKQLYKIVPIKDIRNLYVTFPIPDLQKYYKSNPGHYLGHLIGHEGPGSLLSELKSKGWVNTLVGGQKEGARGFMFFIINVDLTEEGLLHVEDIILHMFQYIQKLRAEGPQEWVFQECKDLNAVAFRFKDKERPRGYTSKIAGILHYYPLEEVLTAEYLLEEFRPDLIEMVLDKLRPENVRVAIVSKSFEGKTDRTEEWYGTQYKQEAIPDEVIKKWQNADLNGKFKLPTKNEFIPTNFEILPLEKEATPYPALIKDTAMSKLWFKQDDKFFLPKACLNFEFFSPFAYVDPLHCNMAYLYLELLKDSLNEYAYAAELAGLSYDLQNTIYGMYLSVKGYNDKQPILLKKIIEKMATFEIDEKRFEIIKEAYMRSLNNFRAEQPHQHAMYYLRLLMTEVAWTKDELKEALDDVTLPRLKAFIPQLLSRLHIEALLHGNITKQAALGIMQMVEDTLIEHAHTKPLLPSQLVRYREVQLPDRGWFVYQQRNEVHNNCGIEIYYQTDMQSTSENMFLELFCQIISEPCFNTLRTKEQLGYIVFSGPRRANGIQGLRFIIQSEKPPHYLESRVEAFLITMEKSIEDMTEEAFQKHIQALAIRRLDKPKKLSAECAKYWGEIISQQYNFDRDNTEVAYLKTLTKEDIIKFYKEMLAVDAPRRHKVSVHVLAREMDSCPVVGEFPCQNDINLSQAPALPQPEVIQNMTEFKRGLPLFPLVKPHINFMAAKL
# Myeloid diff 2 – compounds promoting myeloid differentiation; ER-HoxA9 myeloid progenitors, lysozyme-GFP differentiation, flow cytometry; calls only at 10 µM; 360,000 compounds, 1% hits;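 active means normalized GFP-positive differentiation at or above the plate's own cutoff, the solvent-only control mean plus 3 SD; inconclusive means no clear call, values can overlap the other calls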;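 further: cells exposed to compound for four days before flow analysis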
# IDE cell activ – boosts human insulin-degrading enzyme activity in HEK cells | FAbeta-B cleavage, fluorescence polarization; 0% vehicle, 100% cell-free pure enzyme wells | P14735 | activation, % at 5.96 µM | 340,000 compounds, 0.073% hits;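 active means activation above the mean of all tested compounds plus 3 SD, set per screening campaign, cut at about 17% in these data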
# TPT1 inh confirm – confirmation of Candida albicans TPT1 inhibitors; shares compounds with TPT1 inh; recombinant caTPT1, fluorescence polarization, RNase T1 coupled; inhibition, % at 5 µM; 2,400 compounds, 74% hits; AID 2149;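 active means inhibition above the primary screen limit, the mean inhibition of all tested compounds plus 3 SD, cut at about 25% in these data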
# RNase T1 inh – RNase T1 inhibition in TPT1 counter-screen; shares compounds with TPT1 inh; RNase T1 cleavage, fluorescence polarization, 1536-well; inhibition, % at 5 µM; 2,400 compounds, 83% hits;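 active means inhibition above the solvent-only control well mean plus 3 SD, limit set per screening run, cut at about 23% in these data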;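 further: plate controls were DMSO wells with enzyme for no effect and wells without RNase T1 for full effect; inhibitors block cleavage so intact labeled substrate keeps polarization high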
# Numbers without * were called inactive; i = inactive; ? = inconclusive; / = no result shown; + = active, no number.
SMILES,TPT1 inh,CRFR2-BP antag,CRFR2-BP ag,IDE cell inh,Myeloid diff 2,IDE cell activ,TPT1 inh confirm,RNase T1 inh
COc1cc2cc(CN(CCc3cccc(C)c3)C(=S)NCCCN3CCOCC3)c(=O)[nH]c2cc1OC,0,-4,0,10,i,8,/,/
NC(=O)c1cc[n+](CC2=C(C(=O)O)N3C(=O)[C@@H](NC(=O)C(c4ccccc4)S(=O)(=O)[O-])[C@H]3SC2)cc1 (stereo not given in full),41*,-6,6,-2,i,-3,39*,9
COC(=O)c1c(SCC(=O)NC2CCCCC2)[nH]c2ccccc2c1=O,25*,-2,2,-2,i,2,19,30*
CCOC(=O)c1nc2cc3n(c(C)c-2c1C)C(C)C(C)=C3C (stereo not given),8,3,2,-2,i,-1,/,/
CCOC(=O)c1c(CC(C)C)csc1/N=C/C1C(=O)CC(C)(C)CC1=O,61*,-63,17,-1,i,-5,12,15
COCCCNC(=O)N1c2ccccc2Sc2ccccc21,25*,-1,16,8,i,2,10,16
O=C(/C=C/c1ccc2ccccc2n1)N1CCN(S(=O)(=O)c2ccc(F)cc2)CC1,10,3,2,2,i,8,/,/
Oc1ccc(C[C@@H]2CNCCN2CC2CCCCC2)cc1,1,1,-1,5,i,5,/,/
CCOC(=O)C1C(c2ccccc2O)NC(=O)NC1(O)C(F)(F)F (stereo not given),-3,5,-1,0,i,1,/,/
Cc1ccc(Oc2cc([N+](=O)[O-])cc3c2C(=O)Nc2ccccc2O3)cc1,24*,-22,4,-1,+,6,36*,46*
Cc1ccccc1NC(=O)Cn1nnc(S(=O)(=O)c2ccc(C(C)(C)C)cc2)c1N,1,-26,6,2,i,-2,/,/
CC1(C)CC(=O)C2=C(C1)OC(N)=C(C#N)C2CCc1ccccc1 (stereo not given),-3,-4,0,6,i,7,/,/
O=C(Nc1ccc2c(c1)OCO2)[C@@H]1[C@@H]2C(=O)N(C3CCCCC3)C(=O)[C@@H]2C2c3ccccc3C=CN21 (stereo not given in full),62*,/,/,-5,/,/,52*,63*
Cc1ccccc1NC(=O)Cc1nc(COC(=O)c2ccc([N+](=O)[O-])cc2)cs1,/,13,1,/,i,0,/,/
Cc1ccc(C(=O)CCC(=O)OCC(=O)N(CC(C)C)c2c(N)n(Cc3ccccc3)c(=O)[nH]c2=O)cc1,0,2,1,3,i,3,/,/
COc1cc(/C=C2\COC/C(=C\c3ccc(O)c(OC)c3)C2=O)ccc1O,6,-5,-2,-5,?,5,/,/
Fc1cccc(-n2c(-c3ccco3)nc3nc4ccccc4nc32)c1,6,-1,2,1,i,3,/,/
COc1cc(NC(=O)CN2C(=O)CSc3ccc(S(=O)(=O)N4CCCC4)cc32)cc(OC)c1,-1,-12,0,0,i,3,/,/
COCCCNC(=S)N1CCCN(c2nc3cc(C)c(C)cc3cc2C#N)CC1,1,-6,-2,2,i,-11,/,/
Cc1ccnn1-c1ccc(C(=O)OCC(=O)Nc2ccc(F)cc2)cc1,/,10,-1,/,i,-4,/,/
Cc1cc(C)c2nc(NNC(=O)c3cc(=O)c4ccccc4o3)sc2c1,25*,1,-1,2,i,0,27*,41*
CC1CCc2c(C(=O)NCc3ccccn3)csc2C1 (stereo not given),-5,-2,-1,5,i,4,/,/
O=c1c2ccccc2nc2n1-c1ccccc1CCC2,1,4,1,3,i,5,/,/
COc1cccc(CC(=O)OC(C)C(=O)Nc2ccc(N3CCOCC3)cc2)c1 (stereo not given),1,1,3,-2,i,2,/,/
COc1cccc2sc(Nc3nc(-c4cc5ccccc5oc4=O)cs3)nc12,15,-6,1,5,?,-3,/,/
SMILES,TPT1 inh,CRFR2-BP antag,CRFR2-BP ag,IDE cell inh,Myeloid diff 2,IDE cell activ,TPT1 inh confirm,RNase T1 inh
O=C1CCC(C(=O)Nc2ccccc2N2CCCC2)=NN1,-2,-1,1,2,i,5,/,/
CC(=O)NC(=S)c1c(N)n(Cc2ccccc2)c(=O)n(C)c1=O,38*,/,/,7,/,/,32*,43*
Nc1nc(-c2ccc3ccccc3c2)c(C2(O)C(=O)Nc3c(Br)cc(F)cc32)s1 (stereo not given),0,-20,-2,-1,i,6,/,/
CNc1c([N+](=O)[O-])cnn1-c1ccc(Cl)cc1,1,-1,-2,-5,i,1,/,/
CCN(CC)CCCOc1ccc(Cl)c(Cl)c1,134*,-4,0,6,i,5,9,15
O=C(O)c1ccc(CNC(=S)Nc2ccccc2)cc1,-2,-5,-1,-3,i,-1,/,/
C=CCN1C(=O)/C(=C\C=C2\N(C)c3ccccc3C2(C)C)SC1=S,116*,-68,104*,2,+,-10,120*,115*
C#CCSc1nc2[nH]ncc2c(=O)[nH]1,33*,-11,1,-3,i,-1,4,5
COC(=O)c1cc(NC(=O)c2ccccc2)c(=O)oc1C/C=N\OCc1ccc(Cl)cc1Cl,31*,3,12,4,i,3,28*,36*
O=C(NCc1ccc(Cl)cc1)C1CCN(S(=O)(=O)c2cccnc2)CC1,-2,49,-3,-3,i,1,/,/
CN(/N=C/c1ccc(-c2ccc([N+](=O)[O-])cc2)o1)c1ccccc1,73*,-93,79*,11,i,-25,74*,82*
O=C1CC(=O)N(CCc2ccc(F)cc2)C(=O)N1,39*,0,2,4,i,1,31*,40*
N=C1/C(=C\c2ccc(-c3cccc(C(=O)O)c3)o2)C(=O)N=C2SC=C(c3ccccc3)N12,66*,-21,29,7,i,-2,82*,92*
NC1=NC(=O)/C(=C/c2cc(Br)c(O)c(Br)c2)S1,37*,-11,10,14,i,-5,49*,62*
CCOc1ccc(C2C(C#N)=C(N)Oc3cc(C)n(CCN4CCOCC4)c(=O)c32)cc1OCC (stereo not given),/,31,-2,/,i,1,/,/
COc1ccc([N+](=O)[O-])cc1NC(=O)C1CCCCC1C(=O)O (stereo not given),-1,5,-1,4,i,-1,/,/
COc1ccc(CCNC(=O)c2ccc(S(=O)(=O)N3CCCCC3)cc2)cc1,/,-6,1,3,i,-1,/,/
